{"source": "PubChem BioAssay AID602358", "about": "(National Center for Advancing Translational Sciences (NCATS), 2012)", "note": "Results filed as inconclusive are left out. The source made the active and inactive calls. The call rests on the fitted dose curve; in most records, active means well fitted inhibition curve with a large enough effect; inconclusive means small, poorly fitted or top-dose-only effect; inactive means flat fitted curve, though single readings scatter."}
{"molecular_target": "Luciferin 4-monooxygenase (Photinus pyralis) (UniProt P08659)", "sequence (P08659 whole entry, looked up)": "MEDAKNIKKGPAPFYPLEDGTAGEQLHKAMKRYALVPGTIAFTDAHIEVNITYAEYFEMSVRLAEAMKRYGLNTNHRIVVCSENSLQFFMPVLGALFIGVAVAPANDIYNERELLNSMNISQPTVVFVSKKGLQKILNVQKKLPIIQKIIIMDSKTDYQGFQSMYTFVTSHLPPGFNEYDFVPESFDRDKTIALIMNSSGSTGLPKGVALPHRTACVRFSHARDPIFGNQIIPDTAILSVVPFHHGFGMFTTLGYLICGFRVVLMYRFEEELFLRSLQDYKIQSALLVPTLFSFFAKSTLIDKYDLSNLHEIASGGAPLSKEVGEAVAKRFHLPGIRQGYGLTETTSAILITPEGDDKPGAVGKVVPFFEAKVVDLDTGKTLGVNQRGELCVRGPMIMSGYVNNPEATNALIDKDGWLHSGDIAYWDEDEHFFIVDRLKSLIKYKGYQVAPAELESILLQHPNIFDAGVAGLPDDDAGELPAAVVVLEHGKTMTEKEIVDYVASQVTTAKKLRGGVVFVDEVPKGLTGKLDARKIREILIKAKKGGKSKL", "assay": "FLuc inhibitory activity for the follow-up compounds in a biochemical assay with Km concentrations of substrate and 500microM CoASH", "conditions": "purified FLuc, Km substrates + 500 uM CoASH, luminescence; series mostly up to 57.5 µM", "source_text": "NCGC Assay Overview: Firefly (Photinus pyralis) luciferase is one of the most commonly used transcriptional reporters. It is considered one of the more dynamically responsive reporters - that is, responsive to changes in reporter transcription - as it requires no post-translational modifications and is enzymatically active directly after protein synthesis (Wood, 1998). With no endogenous expression in mammalian cells and without the requirement of external excitation, it offers very little background signal, thus generally providing excellent signal to background for most assays. Previous profiling work to determine the prevalence of compounds that affect FLuc enzymatic activity (PubChem AID 411) identified that ~3% of the MLSMR library (then at ~72K) inhibited FLuc. […] Of the compounds identified in this profile that inhibited FLuc, 151 compounds were selected for further analysis, in an effort to better understand their mode of inhibiting FLuc. The assay described here was to determine the activity of the compounds in an FLuc assay that contained KM concentrations of substrates and 500uM CoASH.\nNCGC Assay Protocol Summary: Reagents: 50mM Tris acetate, pH 7.5; 10mM Mg acetate; 10uM D-luciferin (Sigma #L9504); 10uM ATP; 0.01% Tween-20; 0.05% BSA; 10nM P. pyralis luciferase (Sigma #L9506); 500 uM CoASH Control compounds used were two known firefly luciferase inhibitors (3-(5-(3-chlorophenyl)-1,2,4-oxadiazol-3-yl)benzoic acid and 5-(2-fluorophenyl)-3-phenyl-1,2,4-oxadiazole), and DMSO. Three microliters containing firefly luciferase substrates in buffer (final concentrations: 50mM Tris acetate, pH 7.5, 10mM Mg acetate, 0.01% Tween-20, 0.05% BSA, 10uM D-luciferin, 10uM ATP, and 500 uM CoASH) are dispensed into each well of a Greiner white, solid-bottom 1536-well format plate using a flying reagent dispenser (FRD). These assay plates were then treated with 23nL of compound or DMSO using a Kalypsys pin tool, which allows for delivery of a 12-point intraplate titration of each compound to the assay plate (quantitative HTS), with a final compound concentrations ranging from approximately ~60uM to 0.3nM. One microliter of firefly luciferase in 500mM Tris-acetate buffer was then delivered by FRD to each well for a final enzyme concentration of 10nM. Luciferase activity was then measured using a ViewLux CCD imager (PerkinElmer), with an average exposure time of 2-30 seconds (2X binning, medium/high gain)."}
{"smiles": "Cc1ccc2nc(-c3ccc(NC(=O)CN4CCN(C(=O)c5ccco5)CC4)cc3)sc2c1", "Potency": "3.66 µM (active)"}
{"smiles": "CN=c1scc(-c2ccccc2F)n1/N=C/c1ccc[nH]1", "Potency": "0.0163 µM (active)"}
{"smiles": "O=C(O)c1cccc(NC(=O)c2cccc(S(=O)(=O)Nc3cccc(F)c3)c2)c1", "Potency": "inactive"}
{"smiles": "Cc1c(NS(C)(=O)=O)cccc1-c1nc2ccccc2s1", "Potency": "3.66 µM (active)"}
{"smiles": "CCc1noc(C)c1C(=O)Nc1nc2ccc(OC)cc2s1", "Potency": "13 µM (active)"}
{"smiles": "Cc1ccc(C(=O)Nc2ccc(C(=O)O)cc2)cc1S(=O)(=O)NCc1ccccc1", "Potency": "inactive"}
{"smiles": "COc1ccc2nc(NC(=O)c3cccc(S(=O)(=O)N4CCOCC4)c3)sc2c1", "Potency": "14.6 µM (active)"}
{"smiles": "COc1ccc2nc(NC(=O)c3ccc4ncsc4c3)sc2c1", "Potency": "0.651 µM (active)"}
{"smiles": "COc1ccc(C(=O)Nc2ccccc2-c2nc3ccccc3s2)c(OC)c1", "Potency": "inactive"}
{"smiles": "CCOc1c(Cl)cc(C(=O)Nc2ccccc2C(=O)O)cc1Cl", "Potency": "11.6 µM (active)"}
{"smiles": "COc1ccc2nc(NC(=O)Cc3cccs3)sc2c1", "Potency": "5.8 µM (active)"}
{"smiles": "O=C(Nc1ccccc1C(=O)O)c1cccc(NC(=O)c2ccccc2Br)c1", "Potency": "14.6 µM (active)"}
{"smiles": "CCOc1ccc2nc(NC(=O)c3ccoc3C)sc2c1", "Potency": "0.183 µM (active)"}
{"smiles": "CN(C)S(=O)(=O)c1ccc(C(=O)Nc2ccccc2C(=O)O)cc1", "Potency": "9.19 µM (active)"}
{"smiles": "O=C(Nc1ccccc1C(=O)O)c1ccc(NC(=O)C2CC2)cc1", "Potency": "0.73 µM (active)"}
{"smiles": "COc1ccc(C(=O)Nc2ccccc2C(=O)N/N=C/c2ccc(O)c(OC)c2)cc1", "Potency": "0.0037 µM (active)"}
{"smiles": "CCOc1ccc2nc(NC(=O)c3cccnc3)sc2c1", "Potency": "1.3 µM (active)"}
{"smiles": "Cc1ccccc1C(=O)Nc1cccc(C(=O)Nc2ccccc2C(=O)O)c1", "Potency": "16.3 µM (active)"}
{"smiles": "O=C(Nc1ccccc1C(=O)O)c1cc(S(=O)(=O)NCc2ccccc2)ccc1Cl", "Potency": "inactive"}
{"smiles": "CC(C)c1ccc(-c2nc3ccccc3s2)cc1", "Potency": "0.013 µM (active)"}
{"smiles": "Nc1ccc2nc(-c3ccccc3)sc2c1", "Potency": "0.058 µM (active)"}
{"smiles": "COc1ccc(C(=O)Nc2nc3ccc(OC)cc3s2)cc1", "Potency": "0.58 µM (active)"}
{"smiles": "COc1ccc(NS(=O)(=O)c2cccc(C(=O)Nc3ccccc3C(=O)O)c2)cc1", "Potency": "inactive"}
{"smiles": "COc1ccc(-c2nc3ccccc3s2)cc1O", "Potency": "0.0326 µM (active)"}
{"smiles": "Cc1cccc(C(=O)Nc2ccc(-c3nc4ccccc4s3)cc2Cl)c1", "Potency": "18.3 µM (active)"}
{"smiles": "Cc1ccc(C(=O)Nc2cccc(C(=O)O)c2)cc1S(=O)(=O)N1CCCC1", "Potency": "5.17 µM (active)"}
{"smiles": "O=C(Nc1ccccc1-c1nc2ccccc2s1)c1cccnc1", "Potency": "inactive"}
{"smiles": "O=C(Nc1ccccc1C(=O)O)c1cccc(NC(=O)c2ccco2)c1", "Potency": "6.51 µM (active)"}
{"smiles": "O=C(O)c1ccc(NC(=O)c2cccc(NC(=O)c3cccs3)c2)cc1", "Potency": "5.8 µM (active)"}
{"smiles": "COc1ccccc1C(=O)Nc1ccc(C(=O)Nc2ccccc2C(=O)O)cc1", "Potency": "20.6 µM (active)"}
{"smiles": "Nc1ccc(C(=O)Nc2ccccc2C(=O)O)cc1", "Potency": "3.26 µM (active)"}
{"smiles": "COc1ccc2nc(NC(=O)c3cccs3)sc2c1", "Potency": "13 µM (active)"}
{"smiles": "CC(=O)Oc1ccc(C(=O)Nc2ccccc2C(=O)Nc2cccc(C(=O)O)c2)cc1", "Potency": "2.59 µM (active)"}
{"smiles": "O=C(Nc1cccc(-c2nc3ccccc3s2)c1)C1=COCCO1", "Potency": "7.3 µM (active)"}
{"smiles": "O=C(Nc1ccccc1C(=O)Nc1ccccc1C(=O)O)c1ccccc1", "Potency": "10.3 µM (active)"}
{"smiles": "COc1ccc2nc(NC(=O)c3ccc(S(=O)(=O)N4CCCC(C)C4)cc3)sc2c1", "note": "(stereo not given)", "Potency": "inactive"}
{"smiles": "O=C(O)c1cccc(NC(=O)c2ccccc2NC(=O)c2ccccc2F)c1", "Potency": "18.3 µM (active)"}
{"smiles": "Cc1ccc2sc(-c3ccc(NC(=O)c4cc(-n5cnnc5)ccc4Cl)cc3)nc2c1", "Potency": "1.63 µM (active)"}
{"smiles": "COc1ccc2nc(NC(=O)c3nc(S(=O)(=O)Cc4ccc(C)cc4)ncc3Cl)sc2c1", "Potency": "2.06 µM (active)"}
{"smiles": "Nc1ccc(-c2nc3ccc(N)cc3s2)cc1", "Potency": "0.116 µM (active)"}
